# From PubChem BioAssay AID652257 (The Scripps Research Institute Molecular Screening Center, 2013)
# Where “and” joins values, the source holds several entries; their conditions need not be identical. Identical values can stand only once. Out of some 370,000 compounds screened, about 4,800 (1.3%) were called active.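 The calls were made as follows: active = inhibition above about 21% made by adding two undisclosed values (limit read from the data); inactive = the rest.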 The entries come from a sample that favours actives as a whole.
# Target: Protein arginine N-methyltransferase 1 (Homo sapiens) (UniProt Q99873)
# Assay: PRMT1 methyltransferase inhibitors, primary screen, biochemical, fluorescence polarization (AID 652257)
# Conditions: recombinant PRMT1, activity-based probe fluorescence polarization; at 2.79 µM; active compounds read high
# Chain of Protein arginine N-methyltransferase 1 (Homo sapiens) (Q99873 whole entry, looked up): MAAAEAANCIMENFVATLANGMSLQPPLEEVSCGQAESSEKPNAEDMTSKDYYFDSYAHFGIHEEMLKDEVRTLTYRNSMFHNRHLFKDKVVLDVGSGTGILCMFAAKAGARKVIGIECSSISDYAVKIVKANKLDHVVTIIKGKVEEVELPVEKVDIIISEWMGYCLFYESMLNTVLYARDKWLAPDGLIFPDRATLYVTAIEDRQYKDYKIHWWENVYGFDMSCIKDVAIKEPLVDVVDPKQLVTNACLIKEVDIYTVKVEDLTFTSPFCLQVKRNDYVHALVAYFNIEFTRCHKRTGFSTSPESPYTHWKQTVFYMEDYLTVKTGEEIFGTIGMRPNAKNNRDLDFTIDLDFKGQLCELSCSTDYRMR
row,Compound,inhibition
1,COC(=O)C1=C[C@@H](C(=O)OC)[C@@H]2C3=C(C(=O)[C@]2(C)NC(=O)c2ccccc2)[C@H](C)n2c(=O)n(C)c(=O)n2[C@@H]3C1,1.61% (inactive)
2,C=CCn1c(SCC(N)=O)nnc1-c1ccccc1OC,5.94% (inactive)
3,C=CC1=C(C(=O)O)N2C(=O)[C@@H](NC(=O)/C(=N\OCC(=O)O)c3csc(N)n3)[C@H]2SC1,23.7% (active)
4,Cc1cccc(C)c1NC(=O)C(c1ccc(C(F)(F)F)cc1)n1c(=O)c(-c2ccco2)nc2ccccc21 (stereo unspecified),23.1% (active)
5,COC(=O)[C@@]12CCCCC=C1N(CCc1ccc(Cl)cc1)C(=O)[C@H]2CC(=O)NCc1ccc(OC)c(OC)c1,1.14% (inactive)
6,O=C(Nc1ccc(F)c([N+](=O)[O-])c1)C1CCCO1 (stereo unspecified),-0.52% (inactive)
7,CCOC(=O)[C@]12CCCC3=C1N(CCC3)C(=O)[C@@H](CC(=O)N1CCSCC1)C2,-9.78% (inactive)
8,c1coc(CCNc2ncnc3ccc(-c4ccc5c(c4)OCO5)cc23)c1,15% (inactive)
9,COC(=O)C[C@@H]1CC[C@H]2[C@@H](COc3ccc(NS(=O)(=O)CC(F)(F)F)cc3C(=O)N2C)O1,4.04% (inactive)
10,N#Cc1ccc(C(C(=O)NCc2ccccc2)n2c(=O)c(-c3ccco3)nc3ccccc32)cc1 (stereo unspecified),20.9% (inactive)
11,C[C@H](C(=O)N(C)c1ccccc1)[C@@H](O)c1ccc2ccccc2c1,6.67% (inactive)
12,NC(=O)c1sc2nc3c(c(-c4ccccc4)c2c1N)CCC3,21.5% (active)
13,O=C(CCSc1ccccc1)NCCSc1ccccn1,-0.03% (inactive)
14,CN(C)c1ccc(NC(=O)NC2CCCCN(Cc3ccc(Cl)cc3)C2=O)cc1 (stereo unspecified),4.83% (inactive)
15,Cc1ccc(-c2nn(-c3ccccc3)cc2/C=C2\SC(=S)N(CCCCCC(=O)O)C2=O)o1,78.2% (active)
16,O=C(/C=C/c1cccc(C(F)(F)F)c1)N1CCN(c2ccccn2)CC1,3.3% (inactive)
17,CC1Cn2c(nnc2-c2cccs2)S1 (stereo unspecified),5.98% (inactive)
18,CC(C)(C)NC(=O)C(c1cccnc1)N(C(=O)c1cnco1)c1ccc(C(C)(C)C)cc1 (stereo unspecified),1.45% (inactive)
19,CN1C(=O)C(Br)(Br)CC1c1cccnc1 (stereo unspecified),1.18% (inactive)
20,O=C(COC(=O)c1ccc2ncsc2c1)Nc1ccc(Cl)cc1,14.3% (inactive)
21,O=S(=O)(NCC1OCCc2ccccc21)c1ccccc1 (stereo unspecified),1.74% (inactive)
22,O=C(C1CCN(S(=O)(=O)c2ccccc2)CC1)N1CCN(C2CCCCC2)CC1,-0.34% (inactive)
23,O=C(Nc1cccc(F)c1)c1cc(-c2ccco2)nc2ccccc12,30.3% (active)

row,Compound,inhibition
1,O=C(Nc1ccccc1C(=O)N1CCCCC1)c1ccco1,-7.4% (inactive)
2,COCCn1c(SCC(=O)Nc2cc(Cl)ccc2OC)nc2c(c1=O)SC(C)C2 (stereo unspecified),-2% (inactive)
3,C=CCNC(=S)NNC(=O)COc1c(Cl)cc(Cl)cc1Cl,1.94% (inactive)
4,Cc1cc(=O)[nH]c(=S)[nH]1,107% (active)
5,CC(C)CNc1cccc2c1S(=O)(=O)N(Cc1cn(Cc3ccc(Cl)cc3)nn1)Cc1ccccc1O2,-5.99% (inactive)
6,CN(C)c1ccc(CNC(=O)CN2C(=O)COc3ccc(S(=O)(=O)N4CCCC4)cc32)cc1,-4.13% (inactive)
7,COc1ccc(C(=O)NN2C(=O)C3C(c4ccccc4)C=CC(c4ccccc4)C3C2=O)cc1 (stereo unspecified),-3.24% (inactive)
8,COc1ccc(CNC(=O)CCC(=O)Nc2nnc(C(C)C)s2)cc1,6.7% (inactive)
9,COC(=O)[C@@]12CCCCC3=C1N(CCC3)C(=O)[C@H]2CC(=O)NCc1cccc2ccccc12,0.96% (inactive)
10,COc1ccc(CN2C/C(=C/c3ccccc3)N3C(=O)C[C@@H](c4ccccc4)N=C23)c(OC)c1,0.52% (inactive)
11,Cc1c(NC(=S)NCc2ccc(F)cc2)cccc1[N+](=O)[O-],4.29% (inactive)
12,CCCn1c(N)c(C(=O)CSc2nnc(-c3cccnc3)n2-c2ccc(C)cc2C)c(=O)[nH]c1=O,-1.38% (inactive)
13,O=C(Oc1ccccc1Cl)c1ccc(N2CCOCC2)c([N+](=O)[O-])c1,-1.29% (inactive)
14,Cc1cc(S(=O)(=O)NC2CCCC2)ccc1-n1cnnn1,3.87% (inactive)
15,Cc1ccc(Cc2cnc(N)s2)o1,40.4% (active)
16,COc1ccnc(C(=O)N2CCC(Oc3cccnc3)CC2)c1,2.35% (inactive)
17,CCO/C([O-])=N/c1c[n+](N2CCOCC2)no1,-1.72% (inactive) and 4.84% (inactive)
18,CCOC(=O)c1ccc(N2C(=O)CC(N3CCC(C(=O)OCC)CC3)C2=O)cc1 (stereo unspecified),53.2% (active)
19,COc1ccc2c(c1)CN1CN(CCc3ccccc3)S(=O)(=O)CC21 (stereo unspecified),-7.45% (inactive)
20,O=C(COC(=O)Cn1cnc2ccccc21)Nc1cccc2c1C(=O)c1ccccc1C2=O,26.1% (active)
21,O=C(Nc1ccnn1C1CCN(C/C=C/c2ccc(F)cc2)CC1)C1CCCC1,-2.06% (inactive)
22,COC(=O)c1ccc(Cc2ccccc2)o1,-1.95% (inactive)
23,CC(=O)N1CCN(C(=O)c2cc(-c3ccc(Cl)s3)nc3ccccc23)CC1,2.92% (inactive)

row,Compound,inhibition
1,C[n+]1ccc(/C=C/c2c[nH]c3ccccc23)cc1,4.53% (inactive)
2,CCCOc1ccc(Oc2c(Cl)cnn(Cc3cccc4ccccc34)c2=O)cc1,1.97% (inactive)
3,O=C(Nc1cccc(Cl)c1)c1cc(S(=O)(=O)N2CCCCC2)c[nH]1,3.07% (inactive)
4,Cc1c(NC(=O)/C=C/C(=O)O)cccc1[N+](=O)[O-],70.3% (active)
5,O=C(c1cc(-c2ccco2)nc2ccccc12)N(Cc1nnc(-c2ccc(Cl)cc2)o1)C1CC1,22.5% (active)
6,O=S(=O)(c1ccc2c(c1)OCCO2)N1CCc2ccccc21,-3.53% (inactive)
7,COc1ccccc1C1C(C#N)=C(N)Oc2c1c(-c1ccccc1)nn2-c1ccccc1 (stereo unspecified),5.44% (inactive)
8,Cc1ccc(CSc2nnc(SCC(=O)NN=Cc3cc(Br)ccc3F)s2)cc1,3.3% (inactive)
9,COc1cccc(N2CCN(C3CC(=O)N(c4ccc(Cl)cc4)C3=O)CC2)c1 (stereo unspecified),17% (inactive)
10,O=C(NCCCc1ccccc1)[C@H](Cc1ccccc1)NC1(C(=O)NCCc2c[nH]c3ccccc23)CCC1,4.62% (inactive)
11,O=C(Nc1ccc(N2CCOCC2)c(Cl)c1)c1ccc(S(=O)(=O)N2CCOCC2)cc1,1.99% (inactive)
12,CC1CN(CC(=O)NC(C)c2ccccc2)CC(C)O1 (stereo unspecified),0.73% (inactive)
13,CCN(C(=O)c1ccc(Br)cc1)c1ccccc1,-3.92% (inactive)
14,O=C(NC(=S)Nc1ncccn1)c1ccccc1Br,21.4% (active)
15,COc1ccc(C(=O)OCCN(C)C2CN(Cc3cn(Cc4cccc(C)c4)nn3)S(=O)(=O)C2)cc1OC (stereo unspecified),-3.17% (inactive)
16,CC(NCc1ccco1)C(=O)N1CCCCC1 (stereo unspecified),-2.09% (inactive)
17,CCC(C)c1ccc(NC(=S)N2CCCC2)cc1 (stereo unspecified),2.33% (inactive)
18,CCOC(=O)c1csc(NC(=O)C2CCCN(S(=O)(=O)c3ccc(Cl)s3)C2)n1 (stereo unspecified),-5.11% (inactive)
19,C=CCn1c2c(c3ccccc31)CCC2,0.09% (inactive)
20,COc1cc2c(cc1OC)C(c1ccccc1Br)NC(=O)C2 (stereo unspecified),4.47% (inactive)
21,COC(=O)CNC(c1ccccc1Cl)c1cc(Br)ccc1NC(=O)CCN1CCOCC1 (stereo unspecified),21.5% (active)
22,CCOc1ccc2[nH]c(=S)sc2c1,10.4% (inactive)
23,C=CCN1C(=O)[C@@H](CC(=O)NCC2CCCCC2)[C@]2(C(=O)OC)CCCCC=C12,-0.92% (inactive)

row,Compound,inhibition
1,COCCNC(=O)C(c1ccc(C)cc1)N(C(=O)CCC(=O)Nc1ccccn1)c1cccc(C)c1 (stereo unspecified),-0.11% (inactive)
2,CC(C)CNc1cccc2c1S(=O)(=O)N(Cc1cn(Cc3ccccc3C(F)(F)F)nn1)Cc1ccccc1O2,2.58% (inactive)
3,COc1cc(-c2nnn(CC(=O)NCc3ccccc3)n2)cc(OC)c1OC,2.73% (inactive)
4,COc1ccccc1CNC(=O)C1CCN(S(=O)(=O)c2ccc3c(c2)CC(C)N3C(=O)C2CC2)CC1 (stereo unspecified),0.46% (inactive)
5,COC(=O)C[C@@H]1CC[C@@H]2[C@H](COc3ccc(NC(=O)c4cccc(F)c4)cc3C(=O)N2C)O1,-3.84% (inactive)
6,CCOc1ccc(N(CC(=O)NCCc2ccc(F)cc2)S(=O)(=O)c2ccccc2)cc1,1.75% (inactive)
7,CN(CCOc1ccccc1)C(=O)c1cc(-c2ccco2)nc2ccccc12,29.2% (active)
8,CSc1nsc(SCC(=O)Nc2cc(C(=O)O)ccc2C)n1,20.1% (inactive)
9,CC(=O)NCCc1ccc(S(=O)(=O)N(C)C2CCS(=O)(=O)C2)cc1 (stereo unspecified),-0.5% (inactive)
10,O=C1c2ccccc2C(=O)N1CCC(c1ccccc1)c1ccco1 (stereo unspecified),8.33% (inactive)
11,COc1cc(C(=S)NCc2ccccc2)cc(Br)c1O,27.5% (active)
12,CCN1/C(=C\c2ccc3ccccc3[n+]2CC)Sc2cc(C)ccc21,-5.01% (inactive)
13,COc1ccccc1-n1ccnc(SCC(=O)NC2CCCCC2)c1=O,1.07% (inactive)
14,Cc1ccc(S(=O)(=O)NC(=O)N2CCCC(C)(C)C2)cc1,-1.8% (inactive)
15,O=C(CN1CCN(S(=O)(=O)c2cc(Cl)ccc2Cl)CC1)c1ccc(O)c(O)c1,18.9% (inactive)
16,Cc1sc(NC(=S)NC(=O)c2cccs2)nc1-c1ccc(CC(C)C)cc1,-4.11% (inactive)
17,O=C(Oc1ccc(Br)cc1C(=S)N1CCOCC1)c1cccc([N+](=O)[O-])c1,5.11% (inactive)
18,Cn1c(=O)c2cn(-c3cccc4ccccc34)cc2n(C)c1=O,-1.91% (inactive)
19,COc1ccc(C2CC(c3cccs3)=Nc3ccccc3S2)cc1OC (stereo unspecified),63.7% (active)
20,COc1ccccc1/C=C/C=N/n1c(-c2ccc(Cl)cc2Cl)n[nH]c1=S,21.3% (active)
21,CN(C)S(=O)(=O)c1ccc(Cl)c(NC(=O)COC(=O)CC(NC(N)=O)c2ccc(Cl)cc2)c1 (stereo unspecified),-6.61% (inactive)
22,COc1cc(C(=O)N/C(=C\c2cn(C)c3ccccc23)C(=O)N2CCOCC2)cc(OC)c1OC,4.22% (inactive)
